Here are results for 39 compounds from PubChem BioAssay (NCI).

The panel holds about 83,000 compounds, 20% with a hit somewhere; the sample as a whole holds those more often.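 For each line, cells grew in 96-well plates with the test compound present at a single concentration for 48 hours.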 A number with no mark means an inactive call. The source made the active and inactive calls. The calls were made as follows: active = growth percent below 10; inactive = the rest.

The assay relates to EKVX NSCLC. As to the kind of experiment: NCI-60 one-dose screen, 48 h (100 = growth as untreated, 0 = no growth, -100 = all killed). The following applies: 10 µM.
Regarding `C=C(C(=O)c1ccccc1)C(NC(C)(C)C)c1ccccc1` (centres undefined), the growth is 52.3%.
`O=c1c2ccccc2nc(SCCN2CCCCC2)n1CCc1ccccc1`: the growth is 70.7%.
With `N=c1c2c(-c3ccccc3)c(-c3ccccc3)n(Cc3ccccc3)c2ncn1CCCO`, the growth is 36.5%.
For `COc1cc(/C=C2\Oc3cc(OCC(=O)c4ccccc4)ccc3C2=O)cc(OC)c1OC` the value was 108%.
For the compound `Cc1ccc(NC(=O)CSc2nc3ccccc3c(=O)n2CCc2ccccc2)c(C(=O)O)c1`, the growth was 73.4%.
As to `O=C(Nc1nc2ccc(F)cc2s1)c1cc(-c2ccc(F)cc2)n2nc(-c3ccccc3)cc2n1`, the growth was 84.1%.
For `CN1CCCNc2c(c(=O)c2=O)NCCCN(C)CCCNc2c(c(=O)c2=O)NCCCN(C)CCCNc2c(c(=O)c2=O)NCCCN(C)CCCNc2c(c(=O)c2=O)NCCCN(C)CCCNc2c(c(=O)c2=O)NCCCN(C)CCCNc2c(c(=O)c2=O)NCCCN(C)CCCNc2c(c(=O)c2=O)NCCC1` the value was 61.7%; for `CCN1CCC2(CC1)OC(c1ccccc1)C(c1ccccc1)O2` (centres undefined), 107%.
In the case of `O=C(O)c1ccc(Cl)cc1Nc1ccc(F)cc1`, the growth is 67.3%.
On to `CCCCCC(=O)c1ccc(OCCCN2CCN(C(=O)OCC)CC2)cc1`, for which the growth is 83.4%.
For the compound `COc1ccc(NC(=O)CSc2nc3ccccc3c(=O)n2CCc2ccccc2)cc1`, the growth is 75.2%.
With `COc1ccc(-c2nnc(-c3c(-c4ccccc4)nc4ncccn34)o2)cc1OC`, the growth was 114%.
Regarding `COc1ccc2nc3cc(Cl)ccc3c(NCCNCC(C)O)c2c1` (centres undefined), the growth was 38.1%.
For `CC(C)(C)NC/C(=C\c1ccccc1)C(=O)c1ccccc1` the value was 24.7%; for `COc1ccc(-c2ccc3cc(C(=O)Nc4ccc(O)c(C(=O)/C=C/c5cc(OC)c(OC)c(OC)c5)c4)ccc3c2)cc1`, 101%; for `CCCCN(CCCC)c1cc(C(=O)CCCCCN)c2ccccc2n1`, 24%.
The result for `COc1ccc(NC(=O)Cc2nc3nc4sc(C)c(C)c4c(=O)n3[nH]2)cc1` reads 93.1%; that for `COc1cc(-c2nc(-c3nnc(-c4ccc(F)c(Cl)c4)o3)c3ccccn23)cc(OC)c1OC`, 64.2%; that for `NC(=O)SCC(=O)Nc1ccc(S(N)(=O)=O)cc1`, 112%.
With `Nc1nccc(Nc2ccccc2)n1`, the growth is 107%.
The result for `Oc1[nH]c2cc(Cl)ccc2c1/C=c1/ccc2c(c1)N=C(c1cc(F)cc(F)c1)N=2` reads 57.2%; that for `c1ccc2c(c1)oc1c3cccnc3ccc21`, 64.4%; that for `COc1ccc2c(c1)sc1nc(-c3ccccc3)c(-c3ccsc3)n12`, 40.8%.
For `CSc1cc(SC)ncn1` the value was 107%.
Turning to `COc1ccc2c(c1)sc1nc(-c3ccccc3)c(-c3ccc(O)c(OC)c3)n12`, the growth was 88.4%.
Regarding `CCCCCCCCCCCCCC[n+]1ccc(C(N)=O)cc1`, the growth was 1.08% (active).
Regarding `CN1c2ccccc2[C@]2(Cc3ccccc3)Cc3ccccc3N[C@H]12`, the growth was 114%.
Take `CCN(CC)CCSCCCNc1c2ccc(Cl)cc2nc2ccc(OC)cc12`: the growth is -20.2% (active).
`CC(=O)c1cc(Br)ccc1O`: the growth was 107%.
For `COc1ccc(-c2nc3sccn3c2-c2nc3c([nH]2)C(=O)c2ccccc2C3=O)cc1`, the growth is 83.1%.
The result for `N=C1c2nc3n(c2C(=O)c2nc4n(c21)CCCC4)CCCC3` reads 95.6%; that for `COc1ccc(-c2nc3ccccn3c2-c2nnc(-c3cc(OC)c(OC)c(OC)c3)o2)cc1`, 71%; that for `CCN(CC)CCOc1nc2ccc(OC)cc2c2c1-c1ccc(OC)cc1C2=O`, 25.2%.
For `CCCCCCCCN(CCCCCCCC)CCCCCCCCCN1CCCc2cc(OC)ccc21`, the growth was 81.5%.
For `COc1ccc2c(c1)C(=O)c1c-2c(OCCN(C)C)nc2cc(OC)c(OC)cc12` the value was 93.9%; for `COc1ccc(/C(=C2\O[C@@H]([C@H]3COC(C)(C)O3)[C@H]3OC(C)(C)O[C@@H]23)c2cc(OC)c(OC)c(OC)c2)cc1O`, 90.2%.
`Nc1ccn(C2CC(O)C(CO)O2)c(=O)n1` (centres undefined): the growth was 102%.
For the compound `CC(C)=CCc1ccc(O)c(=O)cc1C(C)C`, the growth is 13.8%.
For `COc1cc(NC(=O)CSc2nc3ccccc3c(=O)n2CCc2ccccc2)cc(OC)c1OC` the value was 65.3%.
